Source: PubChem BioAssay (EPA / NIEHS)
Inconclusive results are not listed. Activity calls are given as the source filed them. Rule for the calls, unless noted: active = hit-call score of the fitted dose curve at least 0.9, where 1 is the maximum; inactive = score below 0.9.

How the values were obtained:
[1] = ATG_M_06_TRANS: Attagene TRANS-FACTORIAL HepG2 Assay for M06 Transcription Factor (Internal Marker) (AID 2282983; active = hit-call score of the fitted dose curve at least 0.9, where 1 is the maximum;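 note: reporter transcript level by RT-PCR then capillary electrophoresis fluorescence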); conditions: HepG2 Attagene TRANS M06 internal marker reporter
Procedure, shortened: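 HepG2 cells transiently transfected with multiplexed GAL4-UAS reporter transcription units; after 24 h compound exposure, reporter mRNA measured by RT-PCR, FAM-labelled primer extension, HpaI digestion and capillary electrophoresis. Gain-of-signal fitted versus DMSO baseline; background control readout.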

[2] = ATG_M_32_TRANS: Attagene TRANS-FACTORIAL HepG2 Assay for M32 Transcription Factor (Internal Marker) (AID 2282984; active = hit-call score of the fitted dose curve at least 0.9, where 1 is the maximum); conditions: HepG2 Attagene TRANS M32 internal marker reporter
Procedure, shortened: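 HepG2 cells transiently transfected with GAL4-UAS reporter units, dosed for 24 hours. Reporter mRNA quantified by RT-PCR, 6-FAM labelling, HpaI digestion and capillary electrophoresis; internal-marker signal fitted upward relative to DMSO.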

[3] = target: Nuclear receptor subfamily 4 group A member 2 (Homo sapiens) (UniProt P43354); experiment: ATG_NURR1_TRANS: Attagene TRANS-FACTORIAL HepG2 Assay for human Nuclear Receptor Related Protein 1 (NURR1) (AID 2282985; active = hit-call score of the fitted dose curve at least 0.9, where 1 is the maximum); conditions: HepG2 Attagene TRANS reporter, mRNA readout
Chain of Nuclear receptor subfamily 4 group A member 2 (Homo sapiens) (P43354 whole entry, looked up, the tested form may be a part): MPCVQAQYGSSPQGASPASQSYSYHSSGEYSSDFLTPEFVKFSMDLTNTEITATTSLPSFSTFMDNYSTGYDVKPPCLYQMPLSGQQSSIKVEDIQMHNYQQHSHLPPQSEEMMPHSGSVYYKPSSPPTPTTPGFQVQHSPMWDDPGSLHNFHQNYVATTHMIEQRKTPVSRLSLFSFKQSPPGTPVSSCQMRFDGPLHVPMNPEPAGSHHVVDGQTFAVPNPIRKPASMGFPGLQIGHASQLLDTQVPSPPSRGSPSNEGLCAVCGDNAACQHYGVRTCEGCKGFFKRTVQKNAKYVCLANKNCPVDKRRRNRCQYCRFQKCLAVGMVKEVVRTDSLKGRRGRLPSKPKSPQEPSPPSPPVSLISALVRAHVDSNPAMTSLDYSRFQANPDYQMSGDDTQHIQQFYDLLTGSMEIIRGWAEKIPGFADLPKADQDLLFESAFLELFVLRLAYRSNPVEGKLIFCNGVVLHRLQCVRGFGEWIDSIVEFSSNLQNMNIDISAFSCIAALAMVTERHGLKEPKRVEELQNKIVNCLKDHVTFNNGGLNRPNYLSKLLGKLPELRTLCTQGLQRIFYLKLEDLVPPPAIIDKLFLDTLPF
Procedure, shortened: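 HepG2 cells transiently transfected with NURR1-Gal4 chimera and GAL4-UAS reporter units; after 24 hr compound exposure, reporter mRNA quantified by RT-PCR and capillary electrophoresis; gain of signal fitted against DMSO.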

[4] = target: Transcriptional activator Myb (Homo sapiens) (UniProt P10242); experiment: ATG_Myb_CIS: Attagene CIS-FACTORIAL HepG2 Assay for human Myeloblastosis (Myb) Proto-Oncogene Transcription Factor (AID 2282986); conditions: HepG2 Attagene CIS-FACTORIAL Myb reporter transcription; actives raise or lower the signal
Chain of Transcriptional activator Myb (Homo sapiens) (P10242 whole entry, looked up): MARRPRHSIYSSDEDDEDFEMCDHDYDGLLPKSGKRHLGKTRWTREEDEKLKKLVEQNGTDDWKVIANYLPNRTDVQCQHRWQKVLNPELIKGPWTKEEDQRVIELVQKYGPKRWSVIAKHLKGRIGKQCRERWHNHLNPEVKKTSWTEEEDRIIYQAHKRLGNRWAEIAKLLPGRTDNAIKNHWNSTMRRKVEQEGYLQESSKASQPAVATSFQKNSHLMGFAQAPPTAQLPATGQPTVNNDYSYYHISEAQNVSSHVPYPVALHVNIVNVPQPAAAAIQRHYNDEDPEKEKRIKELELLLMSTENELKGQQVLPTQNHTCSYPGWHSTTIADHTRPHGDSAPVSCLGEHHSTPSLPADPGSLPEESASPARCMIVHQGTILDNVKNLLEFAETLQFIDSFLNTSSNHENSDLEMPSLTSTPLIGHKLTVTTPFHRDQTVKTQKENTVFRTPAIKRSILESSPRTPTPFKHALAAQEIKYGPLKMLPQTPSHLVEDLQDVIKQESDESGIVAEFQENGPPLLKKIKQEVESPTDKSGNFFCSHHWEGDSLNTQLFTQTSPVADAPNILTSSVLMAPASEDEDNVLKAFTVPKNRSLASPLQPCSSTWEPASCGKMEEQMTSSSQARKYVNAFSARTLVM
Procedure, shortened: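 Transiently transfected HepG2 cells, treated 24 h. Reporter mRNA quantified by RT-PCR/capillary electrophoresis; bidirectional fit relative to DMSO.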

[5] = target: Nuclear respiratory factor 1 (Homo sapiens) (UniProt Q16656); experiment: ATG_NRF1_CIS: Attagene CIS-FACTORIAL HepG2 Assay for human Nuclear Respiratory Factor 1 (NRF1) Orphan Gene (AID 2282987); conditions: HepG2 NRF1 cis-element reporter, Attagene multiplex; actives raise or lower the signal
Chain of Nuclear respiratory factor 1 (Homo sapiens) (Q16656 whole entry, looked up, the tested form may be a part): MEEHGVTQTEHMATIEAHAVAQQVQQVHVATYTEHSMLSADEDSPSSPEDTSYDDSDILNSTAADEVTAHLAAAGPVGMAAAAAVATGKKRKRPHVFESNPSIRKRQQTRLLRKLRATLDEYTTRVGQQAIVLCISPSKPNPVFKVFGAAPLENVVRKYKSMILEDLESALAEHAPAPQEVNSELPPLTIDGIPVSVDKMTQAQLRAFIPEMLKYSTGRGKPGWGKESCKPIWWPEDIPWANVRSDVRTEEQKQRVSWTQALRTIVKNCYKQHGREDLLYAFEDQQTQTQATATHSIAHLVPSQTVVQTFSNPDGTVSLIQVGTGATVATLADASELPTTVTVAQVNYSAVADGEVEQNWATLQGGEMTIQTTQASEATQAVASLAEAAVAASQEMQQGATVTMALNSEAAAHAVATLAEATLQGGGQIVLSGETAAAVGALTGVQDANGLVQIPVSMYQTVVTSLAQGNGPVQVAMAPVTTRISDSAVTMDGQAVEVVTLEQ
Procedure, shortened: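 Cells (HepG2, transient MRTU transfection) are exposed to compound for 24 h, then RNA isolated and reporter mRNA amplified and fluorescently labelled. Fragments are separated by capillary electrophoresis; signal change is fitted bidirectionally relative to DMSO.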

[6] = ATG_NFI_CIS: Attagene CIS-FACTORIAL HepG2 Assay for human Nuclear Factor I (NFI) (AID 2282989); conditions: HepG2 cis-regulatory reporter, NFI response element transcription; actives raise or lower the signal
Procedure, shortened: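 Multiplexed cis-reporter system in human HepG2 cells reports native TF activity as reporter mRNA induction 24 h post-dose. Fragments labelled with 6-FAM, HpaI-digested and resolved by capillary electrophoresis; activity fitted both directions versus DMSO.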

[7] = target: Myc proto-oncogene protein (Homo sapiens) (UniProt P01106); experiment: ATG_Myc_CIS: Attagene CIS-FACTORIAL HepG2 Assay for human Myelocytomatosis (Myc) Proto-Oncogene Transcription Factor (AID 2282990); conditions: HepG2, Attagene cis-reporter transcription factor activity; actives raise or lower the signal
Chain of Myc proto-oncogene protein (Homo sapiens) (P01106 whole entry, looked up, the tested form may be a part): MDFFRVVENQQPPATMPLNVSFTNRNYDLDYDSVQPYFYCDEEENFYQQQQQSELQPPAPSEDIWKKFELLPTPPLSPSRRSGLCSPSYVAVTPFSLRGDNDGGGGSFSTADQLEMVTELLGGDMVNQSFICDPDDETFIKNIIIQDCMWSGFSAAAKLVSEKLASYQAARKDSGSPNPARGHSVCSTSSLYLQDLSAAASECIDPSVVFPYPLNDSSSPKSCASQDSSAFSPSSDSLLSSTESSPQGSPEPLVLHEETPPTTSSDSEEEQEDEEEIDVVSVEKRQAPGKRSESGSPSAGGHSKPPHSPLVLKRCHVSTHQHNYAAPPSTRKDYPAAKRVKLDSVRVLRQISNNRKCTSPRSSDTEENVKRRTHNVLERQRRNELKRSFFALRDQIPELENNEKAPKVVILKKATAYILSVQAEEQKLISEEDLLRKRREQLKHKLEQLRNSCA
Procedure, shortened: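 Fluorescence intensity of reporter-specific cDNA fragments, separated by capillary electrophoresis, gives the signal. Transfected HepG2 cells carrying cis-promoter reporter constructs are incubated with compound for 24 h; DMSO serves as baseline.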

[8] = ATG_NF_kB_CIS: Attagene CIS-FACTORIAL HepG2 Assay for human Nuclear Factor Kappa B (NF-kB) (AID 2282991); conditions: HepG2 Attagene cis-factorial NF-kB reporter mRNA; actives raise or lower the signal
Procedure, shortened: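 Measures mRNA induction of an NF-kB-responsive cis-element reporter in HepG2 cells transfected with multiple reporter units, sampled 24 h post-dosing; quantified by fluorescence after RT-PCR and capillary electrophoresis, fitted for activation or inhibition against DMSO.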

[9] = ATG_NRF2_ARE_CIS: Attagene CIS-FACTORIAL HepG2 Assay for human Nuclear Factor Erythroid 2 Related Factor 2 (NFR2) response to Antioxidant Response Elements (ARE) (AID 2282992); conditions: HepG2 Attagene ARE/NRF2 reporter, transcription factor activity; actives raise or lower the signal;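 for AC50: reporter mRNA level measured by RT-PCR and capillary electrophoresis fluorescence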
Procedure, shortened: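 Cis-factorial assay: transfected HepG2 reporter library, 24 h dosing, mRNA readout via RT-PCR/CE; DMSO-referenced bidirectional analysis.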

[10] = ATG_Oct_MLP_CIS: Attagene CIS-FACTORIAL HepG2 Assay for human Octamer-Binding Transcription Factor (Oct) (AID 2282993); conditions: HepG2 Attagene cis-factorial Oct reporter, mRNA; actives raise or lower the signal
Procedure, shortened: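 After 24 h compound exposure, transfected HepG2 cells were lysed for total RNA; reporter-specific cDNA was PCR-amplified, fluorescently labelled and sized by capillary electrophoresis. Bidirectional curve fitting used DMSO as baseline.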

[11] = target: Cellular tumor antigen p53 (Homo sapiens) (UniProt P04637); experiment: ATG_p53_CIS: Attagene CIS-FACTORIAL HepG2 Assay for human p53 Transcription Factor (AID 2282994); conditions: HepG2 p53 cis-element reporter, Attagene mRNA; actives raise or lower the signal
Chain of Cellular tumor antigen p53 (Homo sapiens) (P04637 whole entry, looked up): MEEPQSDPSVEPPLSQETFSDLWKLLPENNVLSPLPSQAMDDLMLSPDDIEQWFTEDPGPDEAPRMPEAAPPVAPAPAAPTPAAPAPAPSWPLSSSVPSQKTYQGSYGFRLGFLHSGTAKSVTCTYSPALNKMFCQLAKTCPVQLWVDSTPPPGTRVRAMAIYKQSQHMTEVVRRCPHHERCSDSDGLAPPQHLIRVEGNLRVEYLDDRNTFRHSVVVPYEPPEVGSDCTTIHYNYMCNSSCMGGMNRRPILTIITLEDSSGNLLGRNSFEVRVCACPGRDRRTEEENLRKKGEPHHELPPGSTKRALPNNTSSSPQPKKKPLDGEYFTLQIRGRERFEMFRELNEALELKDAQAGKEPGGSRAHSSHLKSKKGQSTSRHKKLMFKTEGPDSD
Procedure, shortened: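 Using HepG2 hepatoma cells carrying cis-acting multiplexed reporters, mRNA induction is detected after a 24 h exposure. Gain- and loss-of-signal responses are fitted relative to DMSO-treated cells.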

[12] = BSK_3C_TissueFactor: BioMAP Diversity Plus: 3C Assay for Tissue Factor Biomarker Activity (AID 2282997); conditions: BioMAP 3C HUVEC, tissue factor biomarker readout; actives raise or lower the signal
Procedure, shortened: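 Primary human umbilical vein endothelial cells in the 3C system were exposed to test chemical for 24 h, then Tissue Factor measured by ELISA. Activity was fitted bidirectionally against DMSO as negative control and baseline.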

[13] = BSK_3C_uPAR: BioMAP Diversity Plus: 3C Assay for Urokinase-type plasminogen activator receptor (uPAR) Biomarker Activity (AID 2282998); conditions: BioMAP 3C HUVEC, uPAR biomarker ELISA; actives raise or lower the signal
Procedure, shortened: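 Values derive from bidirectional curve fitting relative to DMSO, which served as baseline of activity. uPAR was measured by ELISA in human umbilical vein endothelial primary cultures 24 h after compound addition.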

[14] = BSK_3C_VCAM1: BioMAP Diversity Plus: 3C Assay for Vascular cell adhesion molecule 1 (VCAM1) Biomarker Activity (AID 2282999); conditions: BioMAP 3C HUVEC, VCAM1 ELISA, cytokine-stimulated; actives raise or lower the signal
Procedure, shortened: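 Human umbilical vein endothelial cells (3C system), biomarker read by ELISA 24 h after dosing; bidirectional fit against DMSO baseline. Cytotoxicity tracked by SRB total-protein staining in parallel cultures at biomarker time.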

[15] = BSK_4H_Eotaxin3: BioMAP Diversity Plus: 4H Assay for Eotaxin 3 Biomarker Activity (AID 2283000); conditions: primary human endothelial cells (HUVEC); actives raise or lower the signal
Procedure, shortened: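 HUVEC, 24 h post-dose, ELISA for Eotaxin-3/CCL26. Gain or loss of signal fitted bidirectionally vs DMSO baseline.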

[16] = target: human Peroxisome Proliferator-activated Receptor delta (PPARd), PPARD (gene 5467) (UniProt Q03181); experiment: ATG_PPARd_TRANS: Attagene TRANS-FACTORIAL HepG2 Assay for human Peroxisome Proliferator-activated Receptor delta (PPARd) (AID 2283002; active = hit-call score of the fitted dose curve at least 0.9, where 1 is the maximum)
Chain of human Peroxisome Proliferator-activated Receptor delta (PPARd), PPARD (gene 5467) (Q03181 whole entry, looked up, the tested form may be a part): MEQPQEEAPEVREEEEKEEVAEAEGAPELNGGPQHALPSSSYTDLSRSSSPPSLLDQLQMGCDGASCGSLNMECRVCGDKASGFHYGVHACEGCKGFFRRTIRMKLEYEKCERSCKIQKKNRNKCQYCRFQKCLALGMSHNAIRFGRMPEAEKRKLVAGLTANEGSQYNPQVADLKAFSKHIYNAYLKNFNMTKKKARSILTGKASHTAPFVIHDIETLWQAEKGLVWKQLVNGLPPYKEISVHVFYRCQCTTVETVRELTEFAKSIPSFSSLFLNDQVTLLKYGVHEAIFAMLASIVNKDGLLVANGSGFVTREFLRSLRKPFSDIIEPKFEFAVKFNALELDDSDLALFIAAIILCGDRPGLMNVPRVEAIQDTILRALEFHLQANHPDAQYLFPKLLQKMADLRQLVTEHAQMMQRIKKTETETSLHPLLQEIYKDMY
Procedure, shortened: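 Fluorescence from capillary electrophoresis of labelled RT-PCR reporter fragments gives the signal; DMSO sets baseline. Cells: HepG2 transiently carrying GAL4-UAS reporter units plus chimeric nuclear receptor-Gal4 proteins, exposed to chemicals for 24 h.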

[17] = target: Hepatocyte nuclear factor 4-alpha (Homo sapiens) (UniProt P41235); experiment: ATG_HNF4a_TRANS: Attagene TRANS-FACTORIAL HepG2 Assay for human Hepatocyte Nuclear Factor 4 alpha (HNF4a) (AID 2282982; active = hit-call score of the fitted dose curve at least 0.9, where 1 is the maximum); conditions: HepG2 HNF4a transactivation reporter, mRNA readout
Chain of Hepatocyte nuclear factor 4-alpha (Homo sapiens) (P41235 whole entry, looked up, the tested form may be a part): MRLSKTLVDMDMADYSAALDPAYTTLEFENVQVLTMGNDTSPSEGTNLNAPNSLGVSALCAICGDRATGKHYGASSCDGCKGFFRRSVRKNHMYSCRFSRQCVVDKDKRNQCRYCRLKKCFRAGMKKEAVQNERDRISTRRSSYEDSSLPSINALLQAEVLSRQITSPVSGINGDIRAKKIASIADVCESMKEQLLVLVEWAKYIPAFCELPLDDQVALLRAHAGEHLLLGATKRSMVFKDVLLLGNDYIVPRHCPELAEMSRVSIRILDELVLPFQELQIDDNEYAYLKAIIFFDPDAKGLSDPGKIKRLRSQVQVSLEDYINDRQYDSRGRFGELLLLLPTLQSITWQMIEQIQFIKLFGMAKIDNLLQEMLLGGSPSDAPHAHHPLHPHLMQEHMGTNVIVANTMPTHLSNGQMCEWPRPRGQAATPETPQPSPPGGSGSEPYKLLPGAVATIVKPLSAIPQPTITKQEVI
Procedure, shortened: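 HepG2 cells transiently transfected with HNF4a-Gal4 chimera and GAL4-UAS reporter units, dosed for 24 h. Reporter mRNA measured by RT-PCR, fluorescent primer extension and capillary electrophoresis; gain-of-signal fitted relative to DMSO.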

[18] = target: human Peroxisome Proliferator-activated Receptor alpha (PPARa), PPARA (gene 5465) (UniProt Q07869); experiment: ATG_PPARa_TRANS: Attagene TRANS-FACTORIAL HepG2 Assay for human Peroxisome Proliferator-activated Receptor alpha (PPARa) (AID 2283001; active = hit-call score of the fitted dose curve at least 0.9, where 1 is the maximum)
Chain of human Peroxisome Proliferator-activated Receptor alpha (PPARa), PPARA (gene 5465) (Q07869 whole entry, looked up, the tested form may be a part): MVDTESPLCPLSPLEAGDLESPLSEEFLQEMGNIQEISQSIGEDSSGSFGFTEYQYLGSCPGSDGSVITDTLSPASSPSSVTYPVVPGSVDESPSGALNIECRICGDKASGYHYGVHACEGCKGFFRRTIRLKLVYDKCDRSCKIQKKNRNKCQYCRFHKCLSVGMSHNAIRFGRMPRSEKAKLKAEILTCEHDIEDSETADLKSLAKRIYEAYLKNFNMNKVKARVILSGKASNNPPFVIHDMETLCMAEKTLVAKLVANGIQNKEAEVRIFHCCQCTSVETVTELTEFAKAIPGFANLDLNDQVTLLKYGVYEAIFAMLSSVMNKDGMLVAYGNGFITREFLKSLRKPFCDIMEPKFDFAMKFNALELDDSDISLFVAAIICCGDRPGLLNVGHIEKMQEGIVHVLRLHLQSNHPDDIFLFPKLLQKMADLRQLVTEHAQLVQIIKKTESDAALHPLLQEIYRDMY
Procedure, shortened: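 HepG2 cells transiently transfected with multiplexed GAL4-UAS reporters driven by exogenous chimeric NR-Gal4 proteins; reporter mRNA measured after 24 h dosing. Read-out by RT-PCR, 6-FAM labelling, HpaI digestion and capillary electrophoresis; gain of signal versus DMSO.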

Measured: AC50

CNS(=O)(=O)c1cc(C(=O)N2CCC(CCN3C4CCC3CC(n3c(C)nc5ccccc53)C4)(c3cccc(F)c3)CC2)c(Cl)cc1F (stereo unspecified)
active: [8] 5.18 µM | [9] 2.71 µM | [11] 6.99 µM | [13] 16.7 µM | [14] 13.5 µM | [15] 30.9 µM
inactive: [1] | [2] | [3] | [4] | [5] | [6] | [7] | [10] | [12] | [16]

NC(=O)NO
inactive: [1] | [5] | [6] | [7] | [8] | [9] | [10] | [11] | [12] | [13] | [14] | [15] | [16]

C1=CCCC=CCCC=CCC1
inactive: [1] | [4] | [5] | [6] | [7] | [8] | [10] | [11] | [12] | [13] | [14] | [15]
active: [9] 159 µM

O=C(O)CCN(C1(C(=O)NO)CCCC1)S(=O)(=O)c1ccc(Oc2ccc(F)cc2)cc1
inactive: [17] | [5] | [6] | [7] | [8] | [9] | [10] | [11] | [12] | [13] | [14] | [15] | [18]

O=C(O)CC(O)C(=O)O (stereo unspecified)
inactive: [1] | [4] | [5] | [6] | [7] | [9] | [10] | [11] | [12] | [13] | [14] | [15] | [18]

Clc1nc(Cl)c(Cl)c(Cl)c1Cl
active: [9] 11.2 µM | [14] 16.5 µM
inactive: [1] | [2] | [3] | [4] | [5] | [6] | [7] | [8] | [10] | [11] | [12] | [13] | [15] | [16]

CCCCCCCCO
inactive: [17] | [5] | [6] | [7] | [9] | [10] | [11] | [12] | [13] | [14] | [15] | [18]
